# Measurements: the supplement of paper PMC6555819
# Columns and labels:
# Assay in all cases: PBM binding z-score (relative to random genomic background probes); higher = stronger binding; sequences stand for … in GC…GCGATTGACAGCGTAGAATGAAGG
# [1] = tested on: RARb homodimer (NR concentration 270 nM)
# In short: (§1)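 Custom Agilent 4×180K protein-binding microarrays carried double-stranded probes. Their 34-nt variable regions held direct-repeat seeds, single-nucleotide variants, half-site ablations and random human genomic background sequences. Arrays were incubated 1 h with ligand-free nuclear receptor dimers in PBS pH 7.4, 2% milk, 0.02% Triton X-100, 1 mM DTT, 0.2 mg/mL BSA and 0.4 mg/ml salmon testes DNA. Antibodies against each partner (one per run) detected binding, and scanned fluorescence was regression-normalized. Binding z-scores use random background probes as reference.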
# [2] = tested on: RARg:RXRa (NR concentration 270 nM, RXRa partner concentration 90 nM)
# In short: as §1
# [3] = tested on: RARg homodimer (NR concentration 270 nM)
# In short: as §1
# [4] = tested on: RXRa DBDmut IVT, anti-RXR (DBD mutation: RXRa K156A/R161A, NR concentration 90 nM)
# In short: as §1
# [5] = tested on: THRa:RXRa (NR concentration 90 nM, RXRa partner concentration 90 nM)
# In short: as §1
# [6] = tested on: THRa homodimer (NR concentration 90 nM)
# In short: as §1
# [7] = tested on: VDR:RXRa (NR concentration 270 nM, RXRa partner concentration 90 nM)
# In short: as §1
# [8] = tested on: VDR homodimer (NR concentration 270 nM)
# In short: as §1
Sequence,PBM binding z-score [1],PBM binding z-score [2],PBM binding z-score [3],PBM binding z-score [4],PBM binding z-score [5],PBM binding z-score [6],PBM binding z-score [7],PBM binding z-score [8]
TAGCCTAGGTCATGCGGGCCAGTATAGTGTCGGC,2.89,3.98,4.4,0.813,3.02,0.858,2.89,0.814
ATATGTGGGTTATCGGGTCATTCAGTTTGCGCAT,3.15,2.99,2.07,1.99,3.45,3.41,5.21,4.15
CCAGACAGGTGAAAGGTCACTCAGTCTGGTACGC,4.99,6.66,5.89,1.18,3.75,1.02,5.03,2.37
CCTTACGGGTCACGGGGTTATAGCACGACGAGCG,3.7,6.74,5.54,1.77,4,0.91,,2.44
CAAAGTAGGTCAAGAGGTCAAAGTCCGCTTCCCG,5.78,8.31,7.92,2.89,4.21,1.84,6.25,4.84
CCTACTGGGCCAAAAAGGTAATTGATGCCGATAA,-0.363,0.0737,-0.0665,-0.561,0.109,-0.602,-0.157,-0.646
GCTTACGGGTCAAAGGTTACAGCATGAATAGAAT,3.57,7.1,5.1,2.74,3.93,0.157,,1.75
CTTAGTTGGTCAAGGTCACACACGCTATAGGTAC,4.53,4.9,5.2,2.05,4.43,4.65,,3.96
CCTAGTTGGTCAAGCTCACACACGCTATAGGTAC,0.906,0.632,1.12,0.623,0.136,0.545,0.609,0.614
GCTCGGAGGACAAGGTCACAGCTTTGTCCGTAGA,3.72,4.76,4.75,1.17,3.79,3.04,,1.96
CAAACTAGGTCACAGAGGGCAAAGTCCGTGCGTA,4.14,5.05,5.61,2.45,3.87,1.55,7.09,4.18
ACTCGGAGGGCAAAGGTCAGAGCTACGCCAGTGA,4.39,7.23,5.86,1.7,3.36,-0.408,4.32,1.05
CCTACTGGGCGACGAAAGGTCATTGATTCAGTGA,4.11,4.14,3.31,0.216,3.13,0.124,3.36,1.38
CGAACTAAGTCAAAGGACAGTGAAAGGCGACGTA,1.11,0.597,1.1,0.0633,0.219,-0.0369,,-0.13
CGTCCAACGTCAGCAGGTCAGTGAAAGCGACGTG,1.92,0.905,1.54,-0.094,0.784,-0.139,,-0.585
TAGCCTAGGTCATAGGGCCAGTATAGTACGCATC,2.98,3.86,3.89,0.967,2.75,0.823,,0.453
GCTTACGGGTCAAAGGTTAAAGCATGAATAGAAT,3.36,7.28,5.18,2.07,4,-0.111,,1.4
CCTACTGGGCCATTCAGAGGTTATTGATCATATG,1.19,1.1,0.495,0.368,0.915,0.14,0.462,0.749
ACTAGTTGGTCAGCTGAGGTAACACACAATTCGG,1.07,0.611,0.949,0.36,3.97,1.99,0.448,0.0871
CCTAGCAGGCGAGGGTCACTCAAGCATTTCGCTT,2.36,2.77,1.69,0.212,1.79,-0.42,,0.128
CCTGGCAGGCCAGGGTCACTCAAGCATTTCGCTT,2.66,3.49,2.46,-0.63,2.96,0.655,,1.3
CGTCAAAGTTCAAGGCAACGTAACAGAAAGCAGC,3.41,5.02,6.02,3.97,1.72,-0.246,3.3,2.61
TCTAGTTGGTCGCGGAGGTCACACACGACGGGTA,3.92,3.94,3.62,0.932,3.45,2.74,,2.63
CAAACTAGGTCACAGAGGACAAAGTCCGTGCGTA,3.93,4.96,6.01,2.36,3.89,1.94,,3.57
GATACAGGGTCAATGCCAGAGTACGCGTATTGAT,3.11,4.62,4.35,2.89,2.87,0.742,3.93,2.31
GATAGTTGGTCAGTAAAAGGTCACACACCGGTCG,5.36,5.32,4.96,0.579,3.59,1.91,,2.12
ACTAGTTGGTCAGCTGAGGTCACACACAATTCGG,4.52,4.26,4.51,1.35,5.14,4.99,,3.54
TGAATGAGGTCAAAGATCAGGGAACGTGGCGTCG,3.65,6.3,6.16,4.12,4.33,3.06,5.6,4.68
TCATATAGGTAAAAGGTCAAAGTCGGTGTGGTAA,4.74,6.62,5.95,2.5,3.85,1.47,,3.09
TCATATAGGTCAAAGGTGAAAGTCGGTGTGGTAA,4.1,7.06,5.46,2.48,3.74,0.997,,1.49
